Measurements as given in PubChem BioAssay (EPA / NIEHS).
Results filed as inconclusive are left out. The source made the active and inactive calls. Rule for the calls: active = hit-call score of the fitted dose curve at least 0.9, where 1 is the maximum; inconclusive = response in the unintended direction; inactive = score below 0.9.

How the values were obtained:
[1] = target: Cellular tumor antigen p53 (Homo sapiens) (UniProt P04637); experiment: TOX21_p53_BLA_p2_ratio: Tox21 HCT-116 p53 Agonism Beta-lactamase Assay, Ratio, Phase 2 (AID 2283592)
Chain of Cellular tumor antigen p53 (Homo sapiens) (P04637 whole entry, looked up): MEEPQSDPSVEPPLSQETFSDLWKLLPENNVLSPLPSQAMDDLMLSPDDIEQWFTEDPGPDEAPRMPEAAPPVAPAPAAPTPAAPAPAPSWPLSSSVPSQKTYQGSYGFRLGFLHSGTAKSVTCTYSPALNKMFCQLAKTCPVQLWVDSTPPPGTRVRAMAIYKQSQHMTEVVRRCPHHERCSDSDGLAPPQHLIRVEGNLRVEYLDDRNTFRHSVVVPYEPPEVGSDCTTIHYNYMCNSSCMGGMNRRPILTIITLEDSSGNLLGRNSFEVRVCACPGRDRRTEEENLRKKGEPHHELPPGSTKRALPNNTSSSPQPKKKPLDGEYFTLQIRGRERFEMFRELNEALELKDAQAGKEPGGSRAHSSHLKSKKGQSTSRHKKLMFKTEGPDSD
Procedure, shortened: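 An inducible beta-lactamase reporter in HCT116 cells signals p53 pathway activation. After 16 h chemical exposure at 37C, cells load CCF4-AM substrate for 2 h at room temperature; activity is the cleaved/uncleaved emission ratio relative to DMSO.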

[2] = target: Cellular tumor antigen p53 (Homo sapiens) (UniProt P04637); experiment: TOX21_p53_BLA_p3_ratio: Tox21 HCT-116 p53 Agonism Beta-lactamase Assay, Ratio, Phase 3 (AID 2283596)
Procedure, shortened: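 HCT116 p53-bla cells (4000/well) given compound in DMSO (217-fold dilution) after 5 h, incubated 16 h at 37C. CCF4-AM substrate 2 h at room temperature; 460/530 nm emission ratio, gain fitted against DMSO.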

[3] = TOX21_p53_BLA_p5_viability: Viability Assessment in the Tox21 HCT-116 p53 Agonism Beta-lactamase Assay, Phase 5 (AID 2283600)
Procedure, shortened: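 Counter-readout for cytotoxicity: ATP-dependent luminescence from CellTiter-Glo, read in the beta-lactamase wells after 30 min at RT, following a 16 h compound exposure at 37C.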

[4] = Tanguay_ZF_120hpf_MORT_legacy: (Legacy) Oregon State University Tanguay Lab 120 Hour Post-fertilization zebrafish Assay for Mortality (AID 2283633);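 for AC50: fitted as increase in binary mortality versus DMSO negative control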
Procedure, shortened: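 Mortality endpoint from a multiplexed whole-embryo zebrafish screen. Dechorionated wild-type embryos received compound at 6 hpf and remained under static exposure at 28C until 120 hpf, with death noted as a present/absent call.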

[5] = Tanguay_ZF_120hpf_AXIS_legacy: (Legacy) Oregon State University Tanguay Lab 120 Hour Post-fertilization zebrafish Assay for Body Axis Malformation (AID 2283635);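 for AC50: potency for an increased fraction of larvae scored with body axis malformation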
Procedure, shortened: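 Static 6–120 hpf chemical exposure of dechorionated wild-type 5D zebrafish, one per well at 28C; morphology endpoint scored binary at 120 hpf relative to DMSO control.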

[6] = Tanguay_ZF_120hpf_EYE_legacy: (Legacy) Oregon State University Tanguay Lab 120 Hour Post-fertilization zebrafish Assay for Eye Malformation (AID 2283636)
Procedure, shortened: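 Read-out is binary presence or absence of eye malformation, scored by brightfield microscopy at 120 hpf. Single larvae were exposed from 6 hpf in embryo medium containing 0.64% DMSO, with DMSO as baseline.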

[7] = Tanguay_ZF_120hpf_SNOU_legacy: (Legacy) Oregon State University Tanguay Lab 120 Hour Post-fertilization zebrafish Assay for Snout Malformation (AID 2283637)
Procedure, shortened: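 Snout malformation read as a yes/no call on brightfield images of 120 hpf larvae (Tropical 5D strain). Static exposure began at 6 hpf on dechorionated embryos in 0.64% DMSO, with gain of signal analysed versus DMSO controls.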

[8] = Tanguay_ZF_120hpf_JAW_legacy: (Legacy) Oregon State University Tanguay Lab 120 Hour Post-fertilization zebrafish Assay for Jaw Malformation (AID 2283638);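 for AC50: active means more embryos with jaw malformation than DMSO controls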
Procedure, shortened: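 Static waterborne exposure of dechorionated wild-type (Tropical 5D) zebrafish from 6 to 120 hpf at 28C, 0.64% DMSO vehicle; 5uM trimethyltin chloride served as positive control. Jaw morphology recorded as binary at 120 hpf.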

[9] = Tanguay_ZF_120hpf_OTIC_legacy: (Legacy) Oregon State University Tanguay Lab 120 Hour Post-fertilization zebrafish Assay for Otic Vesicle Malformation (AID 2283639)
Procedure, shortened: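 Embryos from 5D wild-type adults exposed in plates; DMSO 0.64% v/v final. Sealed, light-protected, 28C, static to 120 hpf. Otic vesicle malformation recorded as binary endpoint; gain-of-signal fitted vs DMSO.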

[10] = Tanguay_ZF_120hpf_PE_legacy: (Legacy) Oregon State University Tanguay Lab 120 Hour Post-fertilization zebrafish Assay for Pericardial Edema (AID 2283640);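 for AC50: potency for increased incidence of pericardial edema versus DMSO baseline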
Procedure, shortened: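 Read-out is the presence or absence of pericardial edema at 120 hpf under brightfield, with gain of signal fitted against DMSO controls. Larvae (5D wild-type) were statically exposed at 28C with 0.64% final DMSO.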

[11] = Tanguay_ZF_120hpf_SOMI_legacy: (Legacy) Oregon State University Tanguay Lab 120 Hour Post-fertilization zebrafish Assay for Somite Malformation (AID 2283647)
Procedure, shortened: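 5D WT zebrafish; chorion removed 4 hpf; 1 embryo/well from 6 hpf; static exposure to 120 hpf, 28C, 0.64% DMSO final. Endpoint: somite malformation, binary, brightfield. Mortality excluded.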

[12] = Tanguay_ZF_120hpf_PFIN_legacy: (Legacy) Oregon State University Tanguay Lab 120 Hour Post-fertilization zebrafish Assay for Pectoral Fin Malformation (AID 2283648);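 note: each larva judged yes or no for fin defect by brightfield with dead larvae skipped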
Procedure, shortened: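 5D WT zebrafish; pronase dechorionation 4 hpf; 1 embryo/well at 6 hpf; static exposure to 120 hpf, 28C, sealed, foil-covered; final DMSO 0.64% v/v; 5 uM trimethyltin chloride positive control; fin defect scored yes/no.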

[13] = Tanguay_ZF_120hpf_CFIN_legacy: (Legacy) Oregon State University Tanguay Lab 120 Hour Post-fertilization zebrafish Assay for Caudal Fin Malformation (AID 2283649)
Procedure, shortened: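 Embryos were collected from Tropical 5D wild-type adults and dechorionated at 4 hpf. At 6 hpf each was exposed, one per well, at 0.64% DMSO and 28C. At 120 hpf fin morphology was scored; dead embryos were excluded.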

[14] = TOX21_p53_BLA_p2_viability: Viability Assessment in the Tox21 HCT-116 p53 Agonism Beta-lactamase Assay, Phase 2 (AID 2283591);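 note: actives lower the ATP signal meaning cytotoxicity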
Procedure, shortened: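 Cytotoxicity readout: CellTiter-Glo ATP luminescence, 30 min at room temperature, after the beta-lactamase read. Cells were HCT116 exposed 16 h at 37C to compounds pin-transferred at 217-fold dilution from DMSO stocks.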

[15] = TOX21_p53_BLA_p3_viability: Viability Assessment in the Tox21 HCT-116 p53 Agonism Beta-lactamase Assay, Phase 3 (AID 2283593);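 note: cells exposed to compound for 16 h before reading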
Procedure, shortened: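 Cellular ATP was quantified by CellTiter-Glo luminescence, read after 30 min at room temperature. Beforehand, HCT116 cells (4000/well) received compound 5 h post-seeding, 217-fold diluted from DMSO, then incubated 16 h at 37C.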

[16] = target: Cellular tumor antigen p53 (Homo sapiens) (UniProt P04637); experiment: TOX21_p53_BLA_p4_ratio: Tox21 HCT-116 p53 Agonism Beta-lactamase Assay, Ratio, Phase 4 (AID 2283601)
Procedure, shortened: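 Signal is the blue/green (460nm/530nm) ratio of cleaved versus uncleaved CCF4-AM substrate, read after 2 h substrate loading. Cells were HCT116 carrying the p53-responsive beta-lactamase reporter, dosed 16 h at 37C, 5% CO2; CellTiter-Glo measured in parallel.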

[17] = Tanguay_ZF_120hpf_YSE_legacy: (Legacy) Oregon State University Tanguay Lab 120 Hour Post-fertilization zebrafish Assay for Yolk Sac Edema (AID 2283634);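 for AC50: actives raise the incidence of yolk sac edema above the DMSO baseline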
Procedure, shortened: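 Readout: presence or absence of yolk sac edema at 120 hpf, fitted upward against DMSO controls. Exposure ran statically from 6 hpf in dechorionated embryos kept at 28C.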

[18] = TOX21_p53_BLA_p4_viability: Viability Assessment in the Tox21 HCT-116 p53 Agonism Beta-lactamase Assay, Phase 4 (AID 2283597);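 note: hits lower the luminescence signal meaning cytotoxicity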
Procedure, shortened: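 Compound exposure of HCT116 cells lasts 16 h at 37C, 5% CO2, with DMSO stocks diluted 217-fold. Cellular ATP is then quantified by CellTiter-Glo luminescence after 30 min at room temperature.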

[19] = target: Cellular tumor antigen p53 (Homo sapiens) (UniProt P04637); experiment: TOX21_p53_BLA_p5_ratio: Tox21 HCT-116 p53 Agonism Beta-lactamase Assay, Ratio, Phase 5 (AID 2283599)
Procedure, shortened: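 Beta-lactamase reporter ratio (blue 460 nm over green 530 nm, 405 nm excitation) after 2 h CCF4-AM loading, in HCT-116 cells exposed 16 h at 37 C to compounds pinned at 217-fold dilution. Increases relative to DMSO baseline scored.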

[20] = Tanguay_ZF_120hpf_BRAI_legacy: (Legacy) Oregon State University Tanguay Lab 120 Hour Post-fertilization zebrafish Assay for Brain Malformation (AID 2283641)
Procedure, shortened: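 Brain malformation in Tropical 5D zebrafish was recorded as a binary endpoint after static compound exposure from early development to 120 hpf at 28C. Activity was analysed against DMSO as negative control.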

Measured: AC50

CSc1nc(NC(C)C)nc(NC(C)C)n1
not listed: [14] | [15] | [16] | [17] | [18] | [19] | [20]
inactive: all other assays above

CCC(=NOC/C=C/Cl)C1=C(O)CC(C2CCOCC2)CC1=O (configuration not stated)
not listed: [1] | [2] | [18] | [19] | [20]
inactive: all other assays above

CNC(=O)Oc1cccc2c1OC(C)(C)O2
not listed: [2] | [3] | [14] | [15]
inactive: all other assays above

CNC(=O)ON=C(C)SC
active: [5] 10.1 µM | [8] 39.5 µM
not listed: [1] | [2] | [11] | [14] | [15] | [18] | [19]
inactive: all other assays above

CCOP(=O)(OCC)Oc1cc(C)nc(C(C)C)n1
not listed: [14] | [16] | [18]
inactive: all other assays above

CCOP(=S)(OCC)OC(Cl)C(Cl)(Cl)Cl (configuration not stated)
not listed: [2] | [14] | [18] | [19] | [20]
inactive: all other assays above

CC(Oc1cccc(Cl)c1)C(=O)O (configuration not stated)
not listed: [14] | [15] | [17]
inactive: all other assays above

CCc1cccc(CC)c1N(COC)C(=O)CCl
active: [4] 13.4 µM
inactive: [17] | [5] | [6] | [7] | [8] | [9] | [10] | [20] | [11] | [12]

CCCCOC(=O)[C@@H](C)Oc1ccc(Oc2ccc(C#N)cc2F)cc1
not listed: [2] | [3] | [9] | [11] | [12] | [15] | [17] | [20]
inactive: all other assays above

O=[N+]([O-])c1cc(C(F)(F)F)c(Cl)c([N+](=O)[O-])c1Nc1ncc(C(F)(F)F)cc1Cl
inactive: [4] | [5] | [7] | [8] | [9] | [10] | [20] | [12] | [13]

C[N+]1(C)CCCCC1
not listed: [2] | [3] | [14] | [15] | [17] | [18]
inactive: all other assays above

COc1ccc(C(=CC(=O)N2CCOCC2)c2ccc(Cl)cc2)cc1OC
active: [17] 48.3 µM | [5] 9.11 µM | [6] 16.4 µM | [7] 35.4 µM | [8] 43.7 µM | [9] 42.6 µM | [10] 34.2 µM | [12] 45.5 µM | [13] 37.3 µM
inactive: [14] | [18] | [3] | [16] | [4] | [11]

CCOC(=O)COc1cc(-c2nn(C)c(OC(F)F)c2Cl)c(F)cc1Cl
not listed: [1] | [3] | [7] | [10] | [19] | [20]
inactive: all other assays above

CN1COCN(Cc2cnc(Cl)s2)C1=N[N+](=O)[O-]
not listed: [2] | [3] | [11] | [13] | [14] | [17] | [18] | [20]
inactive: all other assays above

CN(C)[C@@H]1C(=O)C(C(N)=O)=C(O)[C@@]2(O)C(=O)C3=C(O)c4c(O)cccc4[C@@](C)(O)[C@H]3[C@H](O)[C@@H]12
inactive: [4] | [17] | [5] | [6] | [7] | [8] | [9] | [10] | [11] | [12] | [13]

Cc1ccn2nc(S(=O)(=O)Nc3c(F)cccc3F)nc2n1
inactive: [4] | [17] | [5] | [6] | [7] | [8] | [9] | [10] | [11] | [12] | [13]

C=C(C)[C@H]1Cc2c(ccc3c2O[C@@H]2COc4cc(OC)c(OC)cc4[C@@H]2C3=O)O1
active: [4] 0.347 µM
inactive: [17] | [5] | [6] | [7] | [8] | [9] | [10] | [11] | [12] | [13]

CN(C)C(=O)Nc1cccc(C(F)(F)F)c1
not listed: [2] | [14] | [15] | [17]
inactive: all other assays above
